Reference: PubChem BioAssay

Assay: budding yeast growth changes without added modifier – OD600, strain BY4716, 24 h, basal condition, primary screen (AID 1173)
Details: S. cerevisiae BY4716 growth, OD600, 24 h; higher = more signal, called active from +8 up or from −8 down

z-score, inactive:
C=CC[C@@]1(C(=O)NCC(O)CO)N=C(c2ccc(OCCCO)cc2)O[C@@H]1c1ccccc1CN=[N+]=[N-] (some centres undefined) -1.14
O=C(CS)NCCCCCCNC(=O)[C@@H]1C[C@@H]2C(=O)N[C@@H](Cc3ccccc3)C(=O)N2[C@@H]1c1ccc(O)cc1 0.636
C=CC[C@]1(C(=O)N2CCCCC2)N=C(c2ccc(OCCCO)cc2)O[C@H]1c1ccccc1N=[N+]=[N-] -0.807
COC(=O)[C@@]1(Cc2ccc(OC)cc2)[C@H]2c3cc(C(=O)N(C)C)n(Cc4ccc(C)c(F)c4F)c3C[C@H]2CN1C(=O)c1ccccc1 1.45
[N-]=[N+]=NCc1ccccc1C[C@]1(C(=O)N2CCCCC2)N=C(c2ccc(OCCCO)cc2)O[C@H]1c1ccccc1CN=[N+]=[N-] 1.06
CC(C)[Si](OCC[C@H]1O[C@]2(C(=O)N(Cc3ccccc3)c3ccccc32)[C@@H](C)[C@@H]1[Si](C)(C)O)(C(C)C)C(C)C -0.113
C=CCC(OC(C)=O)[C@@H]1[C@@H](N(Cc2ccc(-c3cccc(C(F)(F)F)c3)o2)C(=O)Cc2ccc(F)cc2)c2cc(OCCCO)ccc2N1C(=O)c1ccc(-c2ccccc2)cc1 (some centres undefined) -0.0284
C=C[C@H](OC)[C@@H](OC(=O)Nc1ccc(SC)cc1)c1ccc(O)c(F)c1 -2.99
O=C1O[C@H](c2ccccc2)[C@H](c2ccccc2)N2[C@H]1[C@@H](C(=O)NC[C@H](O)c1ccccc1)[C@]1(C(=O)Nc3ccc(C#CC4(O)CCCCCC4)cc31)[C@H]2c1ccc(OCCO)cc1 0.359
CC(C)C[C@@H]1NC(=O)[C@H](CC(C)C)NC(=O)[C@@]23C(=O)N[C@@H](Cc4ccccc4)C2[C@H](C)[C@@]2(C)O[C@H]2C3/C=C/CC/C=C/CNC1=O (some centres undefined) -0.737
O=C1NC(=O)C2C1C=CC(C(O)C=Cc1ccc([N+](=O)[O-])cc1)N2Nc1ccccn1 (centres undefined) -0.203
NC(=O)NCC#Cc1ccc2c(c1)[C@]1(C(=O)N2)[C@H](C(N)=O)[C@H]2C(=O)O[C@H](c3ccccc3)[C@H](c3ccccc3)N2[C@@H]1c1ccccc1OCCO -0.275
CCOC(=O)C[C@H]1[C@H](OC(=O)c2cc3ccccc3oc2=O)[C@@H](NC(=O)C2CCCCC2)c2cc(OCCCO)ccc2N1C(=O)c1ccc2ccccc2n1 1
COc1cc2c(cc1OC)CN(C(=O)[C@H]1[C@@H]3C(=O)O[C@@H](c4ccccc4)[C@@H](c4ccccc4)N3[C@@H](c3ccc(O)cc3)[C@]13C(=O)Nc1ccc(C#CC4(O)CCCCCC4)cc13)CC2 0.076
O=C1OCCC/C=C\[C@H]2OC34C=CCN(CCN5CCOCC5)C(=O)[C@H]3N(CCCCCO)C(=O)[C@@H]4C12 (some centres undefined) -0.0575
C[N+](C)(C)CCCCNC(=O)[C@H]1C[C@H]2C(=O)NCC(=O)N2[C@H]1c1cccc(OCCO)c1 0.167
O=C1C[C@@](C(=O)NC2CC2)(c2ccc([N+](=O)[O-])cc2)[C@@H](c2ccc(CO)cc2I)N1CC12CC3CC(CC(C3)C1)C2 0.579
C=C(CCCC)/C(=C/C[C@@H](OC(=O)c1ccncc1)c1cccc(OCCO)c1)c1cc(C(=O)OC)ccc1OC 0.199
Cc1ccc(S[C@]2(C(=O)NCCCN(C)C)CC(=O)N(Cc3ccccc3)[C@@H]2c2ccc(CO)cc2I)cc1 -4.78
O=C1O[C@H](c2ccccc2)[C@H](c2ccccc2)N2[C@H]1[C@@H](C(=O)Nc1nc3ccccc3s1)[C@]1(C(=O)Nc3ccc(C#CC4(O)CCCCCC4)cc31)[C@H]2c1ccc(O)cc1 -0.945
O=C(NCc1ccccc1)[C@@]1(Cc2ccccc2)COC(c2ccc(OCCCO)cc2)=N1 0.0178
C=C(CCCC)/C(=C/C[C@@H](OC(=O)c1ccncc1)c1ccc(CO)o1)c1cnc2ccccc2c1 -1.95
O=C1C2C=CC(C(O)C#Cc3ccccc3)N(Nc3ccccc3)C2C(=O)N1c1ccccc1 (centres undefined) -3.55
CCCC=C(CCC)[C@@H](NC(=O)c1ccc(C(F)(F)F)cc1)c1ccccc1 0.79
COc1ccc(NN2C(C(O)c3cc(OC)c(OC)c(OC)c3)C=CC3C(=O)N(C4CCCCC4)C(=O)C32)cc1 (centres undefined) -0.376
C#CCCCON=C1C[C@@H](O)[C@@H](O)[C@@H]2[C@@H]3C(=O)N(Cc4ccc5c(c4)OCO5)C(=O)[C@@H]3CC[C@@H]12 0.532
COC(=O)C1=CC(c2ccc(CO)cc2)=CC(c2cccs2)N(Cc2cccc(OC(F)(F)F)c2)C=C1C(=O)OC (centres undefined) -0.871
O=C1O[C@H](c2ccccc2)[C@H](c2ccccc2)N2[C@H]1[C@@H](C(=O)NC[C@H](O)c1ccccc1)[C@]1(C(=O)Nc3ccc(C#CC4=CCCCC4)cc31)[C@H]2c1ccc(OCCO)cc1 1.17
CC[C@H]1C2=C3C(CC[C@H]4C(OC)OC[C@](C)([C@@H]34)N(C(=O)OC(C)(C)C)C2)C(CO)C1CO (some centres undefined) 0.145
